Screening results from PubChem BioAssay.
Most compounds without a hit are left out; they make up all but 0.97% or so of the library.
NTR1 ag: agonists of human neurotensin receptor NTR1; P30989; NTR1-U2OS beta-arrestin-GFP spot imaging, agonist mode; activation, % at 20 µM; AID 493036; actives 0.17% (n = 330,000);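 active = activation at or above 40% of the spot to cytoplasm intensity ratio, with at least 20 cells analyzed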
A1 inh: inhibitors of the anti-apoptotic protein A1, read as caspase activation; MEF A1-2A-BIM cells, Caspase-Glo 3/7 luminescence, 3 h; percent of clofoctol response, vehicle zero; caspase activation, % (concentration not given with the values); actives 0.066% (n = 330,000); AID 2462;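 active = over half of replicate activation scores above 10%, or exactly half above 10 with the replicate mean above 10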
TLR4-MyD88 BLA: TLR4-MyD88 interaction inhibition in cells | O00206+Q99836 | HeLa CL3-4 TLR4/MyD88 BLA complementation, FRET ratio | inhibition, % at 8.4 µM | actives 0.18% (n = 200,000); in the data active = inhibition above about 25%
Beta2AR agonist: agonists of human beta-2 adrenergic receptor inducing internalization; Am2.2-beta2AR cells, FAP receptor internalization, flow cytometry; response, % (test concentration not listed); actives 0.43% (n = 340,000); AID 504454;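 active = response above a set limit, near 3 SD of response in nonfluorescent compounds, cut at about 42% in these data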
TLR9-MyD88 inh: TLR9-MyD88 interaction inhibition | Q9NR96+Q99836 | CHO BLA complementation TLR9-MyD88, CCF4 FRET ratio | inhibition, % at 4.98 µM | actives 0.21% (n = 340,000);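 active = inhibition above the mean over all tested compounds plus 3 SD, cut at about 21% in these data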
NOD2 RIPK2 PPI: blocks binding of human NOD2 to RIPK2. O43353. CHO BLA complementation NOD2-RIPK2, CCF4 ratio. inhibition, % at 4.98 µM. actives 0.38% (n = 360,000). AID 624267; in the data active = inhibition above about 21%
TLR4 MyD88 cnf: confirmation of human TLR4-MyD88 binding inhibitors | HeLa CL3-4 BLA complementation, CCF4 FRET ratio | actives 50% (n = 350) | inhibition, % at 8.4 µM | shares compounds with TLR4-MyD88 BLA;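 active = mean inhibition across three repeat runs above about 25% carried over from the earlier screen, limit read from the data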
BLA inhibitor ct: inhibits beta-lactamase activity, counter-screen to TLR4-MyD88 binding inhibitors; shares compounds with TLR4-MyD88 BLA; HeLa BLA reporter, CCF4 FRET ratio; inhibition, % at 8.4 µM; actives 63% (n = 350);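 active = mean inhibition over three repeats above about 26% taken from the earlier screen, limit read from the data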;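 also: HeLa cells stably expressing beta-lactamase reporter as counterscreen for TLR4-MyD88 inhibitors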
Each line names hits and unclear results; the compound was inactive in the other large screens (follow-up assays come after a bar, where shown).

CCOC(=O)c1ccoc1CSCc1ccc(C(=O)OC)o1	TLR4-MyD88 BLA 27 | TLR4 MyD88 cnf inactive | BLA inhibitor ct inactive
COc1ccc(-c2ccc3c(N)c(C(=O)c4ccc(OC)c(OC)c4)sc3n2)cc1	TLR4-MyD88 BLA 27 | TLR4 MyD88 cnf inactive | BLA inhibitor ct 45
O=C(CSc1nnc(CNc2cccc(C(F)(F)F)c2)n1Cc1ccco1)NCc1ccco1	TLR4-MyD88 BLA 26 | TLR4 MyD88 cnf inactive | BLA inhibitor ct inactive
Cn1nnnc1SCCNCc1ccccc1OCc1ccc(Cl)cc1	none
CCn1c(SCC(=O)NCc2ccccc2)nc2nc3c(cc2c1=O)CCCC3	TLR4-MyD88 BLA 25 | TLR4 MyD88 cnf inactive | BLA inhibitor ct inactive
CC(=O)C1=C(C)NC(SCC(=O)c2ccc(-c3ccccc3)cc2)=C(C#N)C1c1cccnc1 (stereo not given)	TLR4-MyD88 BLA 31 (no result: Beta2AR agonist, TLR9-MyD88 inh, NOD2 RIPK2 PPI) | TLR4 MyD88 cnf inactive | BLA inhibitor ct 36
CN(C)CCCN(C(=O)/C=C/c1cccs1)c1nc2ccc(F)cc2s1	none
CCOC(=O)c1c(C)nc2c(C#N)cnn2c1C	TLR4-MyD88 BLA 25 | TLR4 MyD88 cnf inactive | BLA inhibitor ct inactive
CCCn1c(=O)[nH]c(=O)c2c1nc(-c1ccccc1OC(F)F)n2CCOC	TLR4-MyD88 BLA 26 | TLR4 MyD88 cnf inactive | BLA inhibitor ct inactive
O=c1c(Cl)c(Cl)cnn1Cc1ccc(F)cc1	TLR4-MyD88 BLA 27 | TLR4 MyD88 cnf inactive | BLA inhibitor ct inactive
COc1ccc(S(=O)(=O)Oc2ccc3ccccc3c2)cc1	none
CC(C)C(=O)Nc1cccc(-c2nc3ccccc3o2)c1	TLR4-MyD88 BLA 26 | TLR4 MyD88 cnf inactive | BLA inhibitor ct inactive
CC1CC(=O)c2c(cc3c(-c4c(O)cc(O)c5c(O)c6c(cc45)OC(C)CC6=O)c(O)cc(O)c3c2O)O1 (stereo not given)	TLR4-MyD88 BLA 42, NOD2 RIPK2 PPI 23 | TLR4 MyD88 cnf 44 | BLA inhibitor ct 65
c1ccc(-c2cn3nc(-c4ccccc4)c(-c4ccccc4)nc3n2)cc1	TLR4-MyD88 BLA 52 | TLR4 MyD88 cnf 43 | BLA inhibitor ct 73
COc1cc(/C=C/c2ccc3cccc([N+](=O)[O-])c3n2)ccc1OCC(=O)O	none
COC(CNC(=O)c1cccnc1)OC	none
O=C1c2cccc3c(N4CCCCC4)ccc(c23)C(=O)N1c1ccc(O)cc1	TLR4-MyD88 BLA 31 | TLR4 MyD88 cnf 30 | BLA inhibitor ct 48
O=c1cc(-c2c(F)c(F)c(F)c(F)c2F)oc2c(F)c(F)c(F)c(F)c12	TLR4-MyD88 BLA 42 (no result: Beta2AR agonist, TLR9-MyD88 inh, NOD2 RIPK2 PPI) | TLR4 MyD88 cnf 38 | BLA inhibitor ct inactive
O=C(NNC(=S)Nc1ccccc1)c1cccc(Br)c1	none
CCn1cc(/C=C(\NC(=O)c2ccc(OC)cc2)C(=O)N2CCN(C)CC2)c2ccccc21	none (no result: A1 inh, TLR4-MyD88 BLA)
O=C(OCn1ncc(Cl)c(Cl)c1=O)c1ccc(F)cc1	TLR4-MyD88 BLA 27 (no result: Beta2AR agonist, TLR9-MyD88 inh, NOD2 RIPK2 PPI) | TLR4 MyD88 cnf 29 | BLA inhibitor ct inactive
COc1ccc(-n2c(-c3ccc(Br)cc3)c[n+]3c2CCc2ccccc2-3)cc1	TLR4-MyD88 BLA 26 | TLR4 MyD88 cnf 25 | BLA inhibitor ct inactive
CCOc1ccc(C2C=C(c3ccc(F)cc3)Nc3ncnn32)cc1 (stereo not given)	TLR4-MyD88 BLA 26 | TLR4 MyD88 cnf inactive | BLA inhibitor ct 53
CCNc1nc(SCC(=O)Nc2ccccc2)nc(N2CCOCC2)n1	none (no result: TLR4-MyD88 BLA)
Cc1nn(-c2ccccc2)c2c1C(c1ccc(O)c(O)c1)N1C(=N2)C(Nc2ccccc2)=Nc2ccccc21 (stereo not given)	TLR4-MyD88 BLA 57 | TLR4 MyD88 cnf 52 | BLA inhibitor ct 89
CCSc1nc(=O)n(-c2ccccc2)c(C)c1C(C)=S	none
CCOC(=O)c1c2ccc(OCC(=O)N/N=C/c3ccc(C)cc3)cc2n2ccccc12	A1 inh 35, TLR4-MyD88 BLA 38 | TLR4 MyD88 cnf 48 | BLA inhibitor ct inactive
O=C(COC(=O)CNC(=O)c1ccco1)NCCN1C(=O)CSC1=O	none
O=c1c(Cl)c(O)c2cccc3c4ccccc4n1c23	none
CCOc1ccc(S(=O)(=O)N2CCOCC2)cc1NC(=O)c1ccc(N2CCCC2=O)cc1	none (no result: TLR4-MyD88 BLA)
CC(CNC(=O)CCc1ccccc1)NC(=O)CCc1ccccc1 (stereo not given)	none (no result: TLR4-MyD88 BLA, TLR9-MyD88 inh)
COc1ccc(C2CC(=O)Nc3cc(OC)c(OC)cc32)cc1Br (stereo not given)	none (no result: TLR4-MyD88 BLA)
COc1ccc(C(=O)N/C(=C/c2ccco2)C(=O)N2CCCCCC2)cc1	none (no result: TLR4-MyD88 BLA)
COc1ccccc1N1CCN(C(=O)COc2cc(C)cc(C)c2)CC1	TLR4-MyD88 BLA 26 | TLR4 MyD88 cnf inactive | BLA inhibitor ct inactive
CCOc1ncnc2c1sc1nc(C)cc(C)c12	none (no result: TLR4-MyD88 BLA)
CCOc1ccc(C2C=C(c3ccccc3)Nc3ncnn32)cc1 (stereo not given)	TLR4-MyD88 BLA 27 (no result: Beta2AR agonist, TLR9-MyD88 inh, NOD2 RIPK2 PPI) | TLR4 MyD88 cnf inactive | BLA inhibitor ct 41
O=c1c2cc(F)ccc2[nH]c(=S)n1CCCN1CCOCC1	none
Cc1noc(N)c1C(=O)Nc1ccc(F)cc1	none
CC(=O)C1=C(C)NC(SCC(N)=O)=C(C#N)C1c1ccco1 (stereo not given)	none
COc1ccc(CCNC(=O)C2CC3Cn4c(nc5ccccc54)C3N2C)cc1 (stereo not given)	none (no result: TLR4-MyD88 BLA)
CCc1ccc(Nc2cc(C)nc3ncnn23)cc1	none (no result: TLR4-MyD88 BLA)
COc1ccc(C)cc1S(=O)(=O)N1CCN(S(=O)(=O)c2cc(C)ccc2OC)C(C)C1 (stereo not given)	TLR4-MyD88 BLA 27 | TLR4 MyD88 cnf inactive | BLA inhibitor ct inactive
O=C(/C(=C\c1ccccc1)c1nc2ccccc2[nH]1)c1ccc(Cl)cc1	none
O=C(O)c1ccccc1CSc1nc2ccccc2n1Cc1ccccc1C(=O)O	none
Cc1ccccc1NC(=O)CCC(=O)N/N=C/c1cc([N+](=O)[O-])ccc1O	none
N#Cc1sc2nc(-c3cccs3)cc(-c3ccccc3)c2c1N	TLR4-MyD88 BLA 46 | TLR4 MyD88 cnf 48 | BLA inhibitor ct 82
COc1ccc(C2C=C(c3ccccc3)Nc3nc(NC(C)=O)nn32)cc1 (stereo not given)	TLR4-MyD88 BLA 36 (no result: Beta2AR agonist, TLR9-MyD88 inh, NOD2 RIPK2 PPI) | TLR4 MyD88 cnf 31 | BLA inhibitor ct 56
COc1ccc(/C=N\NC(=O)c2ccccc2F)cc1COc1ccc(F)cc1F	none (no result: TLR4-MyD88 BLA)
Cc1ccc(-c2nc3sc4c(c3c(=O)n2N)CC(C)(C)OC4)cc1	none
C#CCN1C(=O)S/C(=C\c2ccc(N3CCOCC3)cc2C)C1=O	none
